Screening data from PubChem.
ELG1 genotoxic: inducers of genotoxicity in HEK293T ELG1-luciferase cells | HEK293T ELG1-luciferase reporter, luminescence, 16 h | Potency, µM (top dose mostly 46 µM), without a hit: top-dose activity change, positive = activation, actives largely listed as activators | 1.3% of 330,000 active | AID 504466; further: % of control where 0% means no effect; nearly all actives have a fitted effect of over 60% in size
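Reporter readout depends on ELG1 protein level, which increases with genetic stress. After 16 hr compound exposure at 37 °C, luciferase activity was quantified using ONE-Glo.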
Rab9 promoter act: Rab9 promoter activation; AID 485297; Huh7 Rab9 promoter-luciferase reporter, luminescence, 24 h; 2.8% of 320,000 active; Potency, µM (doses to about 9.22 µM), inactives show top-dose activation, negative = inhibition, usual class: activators; further: % of control where 0% means no effect; nearly all actives have a fitted effect of over 60% in size
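Rab9 promoter-driven luciferase in stably transfected Huh7 cells; 1500 cells/well rested 2 h, exposed to compound in DMSO for 24 h at 37 °C, 5% CO2. Luminescence read 10 min after adding luciferase reagent at ambient temperature.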
FLuc modulator: firefly luciferase modulation, counter-screen for miR-21 project; P08659; purified FLuc, Km substrates, luminescence inhibition; Potency, µM (series often up to 57.5 µM), for inactives: top-dose activity change, negative = inhibition, most hits filed as inhibitors; 6.9% of 360,000 active;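 further: plate controls were vehicle for no effect and reference inhibitor for full effect; nearly all actives have a fitted effect of over 55% in size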
Target sequence (P08659 whole entry, looked up): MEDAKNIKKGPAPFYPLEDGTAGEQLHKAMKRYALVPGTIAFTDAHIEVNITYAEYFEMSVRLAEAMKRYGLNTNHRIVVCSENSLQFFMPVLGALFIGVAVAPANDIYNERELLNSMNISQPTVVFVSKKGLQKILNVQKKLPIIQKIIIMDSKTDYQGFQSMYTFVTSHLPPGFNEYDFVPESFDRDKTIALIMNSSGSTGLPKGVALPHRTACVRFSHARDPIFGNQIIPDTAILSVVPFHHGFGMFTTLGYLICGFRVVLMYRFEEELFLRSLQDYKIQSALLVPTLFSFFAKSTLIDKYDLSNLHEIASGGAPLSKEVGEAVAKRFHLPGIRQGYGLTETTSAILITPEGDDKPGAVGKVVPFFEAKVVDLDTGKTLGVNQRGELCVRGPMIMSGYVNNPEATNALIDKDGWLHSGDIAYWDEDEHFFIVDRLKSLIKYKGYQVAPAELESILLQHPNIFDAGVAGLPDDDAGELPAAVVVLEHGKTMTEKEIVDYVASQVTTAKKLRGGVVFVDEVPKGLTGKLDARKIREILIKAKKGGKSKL
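Biochemical qHTS of compounds, final roughly 60 µM downward over six points, against 10 nM purified firefly luciferase using Km concentrations of substrates (10 uM D-luciferin, 10 uM ATP) in Tris acetate pH 7.5 buffer; luminescence output.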
NPC1 promoter act: activators of NPC1 promoter | Huh7 NPC1 promoter luciferase reporter, 24 h | Potency, µM (doses to about 9.22 µM), for inactives: at the top dose activation, hits mostly activators | 2.4% of 320,000 active; further: % of control where 0% means no effect; nearly all actives have a fitted effect of over 60% in size
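Stable NPC1-promoter luciferase Huh7 line; cpd (DMSO) 24 h, 37 °C, 5% CO2; Amplite luciferase reagent 10 min RT; luminescence readout. qHTS format.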
SMN2 splice enh: SMN2 splice variant enhancement; 2.8% of 210,000 active; HEK293 SMN2-luciferase splicing reporter, luminescence, 30-36 h; AID 1458; Potency, µM (titrated, usually from 46.1 µM), for inactives: top-dose activity change, positive = activation, most hits filed as activators; further: % of control where 0% means no effect; nearly all actives have a fitted effect of over 55% in size
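qHTS luciferase splicing reporter: luminescence rises when SMN2 exon 7 is included in transfected HEK293 cells. Compound exposure lasted 30-36 h at 37C, with 4.5 mM final sodium butyrate as control, followed by a ONE-Glo read.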
* marks the source's active call; other numbers are inactive results; [ ] = another dose, or the depositor's remark. This is a sample that favours compounds with a hit; in the whole collection about 7.5% have one here. The call rests on the fitted dose curve; in most records, active means well fitted curve in the direction sought with a large enough effect; inconclusive means small, poorly fitted or top-dose-only effect, or another doubt; inactive means no such curve, though single readings can be large; an effect the other way counts as inactive or inconclusive. Potency means the concentration at half of the fitted maximal effect.

`Cc1oc(-c2ccccc2F)nc1CSCC(=O)NCc1ccccc1` gave FLuc modulator -16% and SMN2 splice enh -8%.
Screening O=C(CN(Cc1ccc(F)cc1)C(=O)CNS(=O)(=O)c1ccc(Cl)cc1)NCC1CCCO1 (configuration not stated) returned ELG1 genotoxic 2%, Rab9 promoter act 3%, FLuc modulator 2% and NPC1 promoter act -44%.
For Clc1ccccc1OCc1nc(-c2ccccn2)no1 the results were ELG1 genotoxic 4.6µM*, Rab9 promoter act 0.32µM*, FLuc modulator 1.9µM*, NPC1 promoter act 0.45µM* and SMN2 splice enh 4.5µM*.
Clc1ccccc1/C=C/c1ccnc2ccccc12 was read as ELG1 genotoxic 4%, Rab9 promoter act 17%, FLuc modulator 19µM* and NPC1 promoter act 14%.
`Cc1[nH]n(C(N)=S)c(=O)c1N=Nc1ccc2ccccc2c1` gave ELG1 genotoxic 18µM*, Rab9 promoter act 4µM*, FLuc modulator 3µM*, NPC1 promoter act 3.2µM* and SMN2 splice enh 22µM*.
For Cn1ncc2c1ncn1nc(CCc3ccccc3)nc21 the results were ELG1 genotoxic inconclusive, Rab9 promoter act 1.3µM*, FLuc modulator 7.6µM*, NPC1 promoter act 0.79µM* and SMN2 splice enh inconclusive.
`O=C(c1cc(-c2ccc(Cl)cc2)nc2ccccc12)N1CCC1` gave ELG1 genotoxic -15%, Rab9 promoter act -4%, FLuc modulator inconclusive and NPC1 promoter act 0%.
COc1cc([N+](=O)[O-])ccc1NC(=O)COC(=O)C=C(C)C was read as ELG1 genotoxic 0%, Rab9 promoter act 3%, FLuc modulator 3%, NPC1 promoter act 0% and SMN2 splice enh 10%.
Screening CN(CC(=O)Nc1cccc(F)c1)C(=O)CCNC(=O)c1ccc(Br)cc1 returned ELG1 genotoxic 14%, Rab9 promoter act 25%, FLuc modulator inconclusive and NPC1 promoter act 8%.
For O=c1cnn(-c2ccccc2)c(-c2ccccc2)c1 the results were ELG1 genotoxic -7%, Rab9 promoter act 5%, FLuc modulator 11µM*, NPC1 promoter act 27% and SMN2 splice enh -8%.
Screening CC1=C(C(=O)Nc2ccccc2)C(c2ccncc2)n2nc(SCc3ccccc3Cl)nc2N1 (configuration not stated) returned FLuc modulator -6% and SMN2 splice enh 12%.
For COCCn1c(C)cc(C(=O)COC(=O)c2ccc3ncsc3c2)c1C the results were ELG1 genotoxic inconclusive, Rab9 promoter act 2.8µM*, FLuc modulator 6.7µM*, NPC1 promoter act 2.8µM* and SMN2 splice enh 15%.
`Cc1ccccc1/C(N)=N/OC(=O)c1cccs1` gave ELG1 genotoxic inconclusive, Rab9 promoter act 18%, FLuc modulator 6.7µM*, NPC1 promoter act -1% and SMN2 splice enh -3%[1.84 µM].
COc1ccc(Nc2nc(C)cc(C)n2)cc1Cl was read as ELG1 genotoxic inconclusive, Rab9 promoter act inconclusive, FLuc modulator 19µM* and NPC1 promoter act inconclusive.
NC(=O)c1nsc(C(=O)N(CC(=O)NC2CCCC2)Cc2ccc3c(c2)OCO3)c1N was read as ELG1 genotoxic -4%, Rab9 promoter act 1%, FLuc modulator 0% and NPC1 promoter act -10%.
O=Cc1ccccc1OCc1ccc2c(c1)OCO2 was read as ELG1 genotoxic 13µM*, Rab9 promoter act 12%, FLuc modulator 1.3µM* and NPC1 promoter act 13%.
For O=C(CNC(=O)c1ccco1)OCc1c(F)cccc1Cl the results were ELG1 genotoxic 4%, Rab9 promoter act -9%, FLuc modulator 15µM*, NPC1 promoter act 1% and SMN2 splice enh 19%.
CCc1ccc2oc(C(=O)Nc3nc(-c4ccccc4)ns3)c(C)c2c1 was read as FLuc modulator 5.4µM* and SMN2 splice enh inconclusive.
Cc1ccccc1NC(=S)NNC(=O)c1csc2c1CCC(C)C2 (configuration not stated) was read as ELG1 genotoxic inconclusive, Rab9 promoter act 2.2µM*, FLuc modulator 2.4µM*, NPC1 promoter act 3.2µM* and SMN2 splice enh 18%.
CCOC(=O)N1CCC(=NNC(=O)c2ccc(O)cc2)CC1 was read as ELG1 genotoxic 0%, Rab9 promoter act -1%, FLuc modulator -1%, NPC1 promoter act -2% and SMN2 splice enh -9%.
For COc1ccc(C(=O)Nc2ccc(NC(=O)c3ccccc3)cc2)cc1S(=O)(=O)N1CCOCC1 the results were ELG1 genotoxic 3%, Rab9 promoter act 2%, FLuc modulator 0% and NPC1 promoter act -2%.
`O=C(N=C1SCC(=O)N1c1ccccc1Cl)c1ccco1` gave ELG1 genotoxic inconclusive, Rab9 promoter act inconclusive, FLuc modulator inconclusive, NPC1 promoter act inconclusive and SMN2 splice enh 16%.
`CC(C)NC(=O)CN1CCC(c2ccccc2)C(O)C1` (configuration not stated) gave ELG1 genotoxic -1%, Rab9 promoter act -10%, FLuc modulator 0% and NPC1 promoter act -2%.
Cc1cc(C)cc(NC(=O)C2CCCN(c3nnc(-n4c(C)ccc4C)s3)C2)c1 (configuration not stated) was read as FLuc modulator -8% and SMN2 splice enh -1%.
Screening COC(=O)c1ccc(COC(=O)c2cc3ccccc3oc2=O)cc1 returned ELG1 genotoxic 6%, Rab9 promoter act 15%, FLuc modulator inconclusive and NPC1 promoter act 3%.
For CC(=O)c1c(C)nc(Nc2nc3ccccc3s2)nc1C the results were ELG1 genotoxic inconclusive, Rab9 promoter act inconclusive, FLuc modulator 0.76µM* and NPC1 promoter act inconclusive.
Screening O=C(C1=NN[C@@H]2C(=O)N(Cc3ccccc3)C(=O)[C@H]12)c1ccc(F)cc1 returned ELG1 genotoxic -2%, Rab9 promoter act -8%, FLuc modulator -2% and NPC1 promoter act -1%.
`O=C(Nc1cccnc1)c1cc(-c2ccc(F)cc2)on1` gave ELG1 genotoxic 10%, Rab9 promoter act -4%, FLuc modulator 2.4µM*, NPC1 promoter act -3% and SMN2 splice enh 2%.
For COc1ccccc1-c1cc2ccccc2[nH]1 the results were ELG1 genotoxic inconclusive, Rab9 promoter act inconclusive, FLuc modulator 15µM*, NPC1 promoter act 30% and SMN2 splice enh 13µM*.
CC(=O)c1ccc(NC(=O)CSc2ccc(-c3sc(C)nc3C)nn2)cc1 was read as ELG1 genotoxic -19%, Rab9 promoter act 5%, FLuc modulator 13µM* and NPC1 promoter act 12%.
